# Reference: PubChem BioAssay (Tox21)
# Records with an inconclusive call do not appear. Values without a mark were called inactive. Active and inactive are the calls of the source. Calls come from the whole dose curve.
# Assay: qHTS assay to identify small molecule agonists of the progesterone receptor (PR) signaling pathway - cell viability counter screen (AID 1346799); note: nearly all actives have a fitted effect of over 45% in size
# Details: PR-UAS-bla HEK293T viability, CellTiter-Glo luminescence, 16 h; series mostly up to 92.4 µM; activity change, negative = cytotoxicity: at the top concentration
# Source text: National Center for Advancing Translational Sciences [NCATS]
# NIH Chemical Genomics Center [NCGC]
# U.S. Environmental Protection Agency [EPA]
# National Institutes of Environmental Health Sciences [NIEHS]
# National Toxicology Program [NTP]
# U.S. Food and Drug Administration [FDA]
# Progesterone receptor (PR), a nuclear hormone receptor, plays an important role in development, metabolic homeostasis and reproduction. It is activated by the steroid hormone progesterone. Endocrine disrupting chemicals (EDCs) and their interactions with steroid hormone receptors like PR causes disruption of normal endocrine function. To identify the compounds that stimulate PR signaling, a PR-UAS-bla GripTite cell line i.e. PR-UAS-bla HEK293T (Invitrogen, Carlsbad, CA, USA) containing a beta-lactamase reporter gene under the control of an UAS response element was used to screen Tox21 10K compound library. The cytotoxicity of the Tox21 compound library against the PR-bla cell line was tested in parallel by measuring the cell viability using CellTiter-Glo assay in the same wells.
# Tox21 Assay Protocol Summary:
# PR-UAS-bla HEK293T cells were dispensed at 3,000 cells/5 uL of assay medium containing 2% charcoal stripped FBS per well into black wall/clear-bottom 1536-well plates using a Multidrop Combi (ThermoFisher Scientific, Waltham, MA) dispenser. After the assay plates were incubated at a 37C and 5% CO2 for 6 hr, 23 nL of compounds dissolved in DMSO, positive controls or DMSO only was transferred to the assay plate by a Pintool station (Kalypsys, San Diego, CA). The plates were incubated at 37C and 5% CO2 for 16 hr. Then 1 uL of LiveBLAzer B/G FRET substrate was added using a Flying Reagent Dispenser (FRD, Aurora Discovery, San Diego, CA), the plates were incubated at room temperature for 2 hours, and fluorescence intensity was measured by an Envision plate reader (PerkinElmer, Shelton, CT). For cell viability readout that measures cytotoxicity, 4 uL/well of CellTiter-Glo reagent was added into the assay plates using a FRD. After 30 min incubation at room temperature, the luminescence intensity in the plates was measured using a ViewLux (PerkinElmer) plate reader.
# % is set by controls: 0 for no effect and ±100 for the full control effect; potency is the fitted concentration of half-maximal effect.
SMILES,"activity change, negative = cytotoxicity",Potency
OC1(c2ccccc2)CCNCC1,-4.13% [at 42.5 µM],–
CC(C)C=O,-2.17%,–
CC(=O)c1ccc([N+](=O)[O-])cc1,-0.0163%,–
CC(=O)OCC(=O)NCCCOc1cccc(CN2CCCCC2)c1,-8.05% [at 42.5 µM],–
C[C@@H]1CN(CCCn2c3ccccc3c3ccccc32)C[C@H](C)N1,–,11.9 µM (active)
C/C=C/C=C/C=O,1.47%,–
O=C(O)c1ccc(OCCCOc2ccc(C(=O)O)cc2)cc1,2.22% [at 42.5 µM],–
CCCCCC#CC(=O)OC,-3.24%,–
O[C@@H]1CO[C@H]2[C@@H]1OC[C@@H]2O,-3.26% [at 42.5 µM],–
CCC1NC(=O)c2cc(S(N)(=O)=O)c(Cl)cc2N1 (stereo not given),3.46% [at 42.5 µM],–
O=C(OC(=O)c1ccccc1)c1ccccc1,4.54%,–
NC1[C@H]2CN(c3nc4c(cc3F)c(=O)c(C(=O)O)cn4-c3ccc(F)cc3F)C[C@@H]12 (stereo not given in full),-10.9% [at 42.5 µM],–
CC1CC(OC(=O)C(O)c2ccccc2)CC(C)(C)N1C (stereo not given),6.79% [at 42.5 µM],–
CCCCC(CC)CN (stereo not given),-16.3%,–
C=CC(=O)OCC1CC2CC1C1CCC(COC(=O)C=C)C21 (stereo not given),-23.5%,–
CN1C(C(=O)Nc2ccccn2)=C(O)c2sccc2S1(=O)=O,-18.7% [at 42.5 µM],–
C[C@@]12CCC[C@H]1[C@@H]1CC[C@H]3C[C@@H](O)CC[C@]3(C)[C@H]1CC2,-20.9% [at 42.5 µM],–
CCC=CC#N,6.12%,–
CC(CN(C)C)C(C)(O)Cc1ccc(Cl)cc1 (stereo not given),–,16.8 µM (active)
COc1cc(N)c(Cl)cc1C(=O)NC1CCN(CCCOc2ccc(F)cc2)CC1OC (stereo not given),-2.96% [at 42.5 µM],–

SMILES,"activity change, negative = cytotoxicity",Potency
Cc1ccccc1N=C(N)Nc1ccccc1C,-14.8%,–
NCCNCCO,4.84%,–
c1ccc2sc(SN(C3CCCCC3)C3CCCCC3)nc2c1,6.25%,–
Cc1ccc(C(C)(C)O)cc1,3.3%,–
CCCCCCCC/C=C\CCCCCCCCCCCC(=O)O,-1.6%,–
CC1=C(Br)C(=O)C(Br)=C/C1=C(/c1ccccc1S(=O)(=O)O)c1cc(Br)c(O)c(Br)c1C,-5.56% [at 42.5 µM],–
Cc1cc(O)c(C)c(C)c1O,0% [at 42.5 µM],–
Cc1cscn1,12.7%,–
CCCCCCCC/C=C\CCCCCCCCO,7.62%,–
O=C1c2ccccc2C(=O)C1c1ccc(Br)cc1,-4.65% [at 42.5 µM],–
CN1CCCC(CC2c3ccccc3Sc3ccccc32)C1 (stereo not given),–,18.8 µM (active)
CC(C)=CCC1C(=O)N(c2ccccc2)N(c2ccccc2)C1=O,2.62% [at 42.5 µM],–
Nc1cccc2c1CN(C1CCC(=O)NC1=O)C2=O (stereo not given),-3.23% [at 42.5 µM],–
CC(C)(C)C(=O)C(=O)O,-0.149%,–
O=C1NCCN1CCO,-0.404%,–
NNC(=O)CP(=O)(c1ccccc1)c1ccccc1,-0.13% [at 42.5 µM],–
COc1ccccc1Oc1c(NS(=O)(=O)c2ccc(C(C)(C)C)cc2)nc(-c2ncccn2)nc1OCCO,-3.07% [at 42.5 µM],–
c1ccc2c(c1)CCc1ccccc1N2,–,inactive
CN(C)CCN1C(=O)c2ccccc2N(C)c2ccccc21,0.382% [at 42.5 µM],–
Cc1ccc(Cl)c(Nc2ccccc2C(=O)O)c1Cl,6.78% [at 42.5 µM],–
